Screens as filed in PubChem.
FBW7 act = human FBW7 E3 ligase activation, primary screen. Q969H0. AlphaScreen FBW7–phospho-cyclin E peptide binding, activator screen. normalized activity (activation), % at 26.1 µM. 0.13% of 650,000 active. AID 1259310; in the data active means normalized activity above about 1.9%;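 further: purified mutant Fbw7 with reduced substrate affinity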
Target sequence (Q969H0 whole entry, looked up): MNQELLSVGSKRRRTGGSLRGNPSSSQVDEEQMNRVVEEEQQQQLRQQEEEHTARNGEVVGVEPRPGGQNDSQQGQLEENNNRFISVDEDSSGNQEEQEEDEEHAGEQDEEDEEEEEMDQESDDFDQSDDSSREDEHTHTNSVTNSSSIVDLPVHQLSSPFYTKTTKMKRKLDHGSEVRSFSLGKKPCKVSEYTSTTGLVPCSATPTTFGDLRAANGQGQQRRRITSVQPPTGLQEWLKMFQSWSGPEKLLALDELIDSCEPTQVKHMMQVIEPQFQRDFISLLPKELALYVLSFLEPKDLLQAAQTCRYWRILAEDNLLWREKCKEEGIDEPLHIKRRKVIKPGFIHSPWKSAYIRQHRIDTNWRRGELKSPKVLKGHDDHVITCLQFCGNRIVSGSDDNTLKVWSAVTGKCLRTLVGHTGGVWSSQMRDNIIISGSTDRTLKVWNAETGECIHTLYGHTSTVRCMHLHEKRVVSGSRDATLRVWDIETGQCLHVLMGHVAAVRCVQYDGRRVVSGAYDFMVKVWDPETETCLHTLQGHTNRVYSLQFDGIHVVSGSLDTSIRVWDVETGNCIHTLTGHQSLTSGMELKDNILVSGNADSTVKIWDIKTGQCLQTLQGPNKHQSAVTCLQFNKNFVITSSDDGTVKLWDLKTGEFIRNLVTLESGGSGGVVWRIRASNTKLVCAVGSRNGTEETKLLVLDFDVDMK
MITF inh = human MITF inhibition, primary screen | 0.91% of 650,000 active | inhibition, % at 2.6 µM | AlphaScreen MITF homodimerization, bead proximity signal; in the data active means inhibition above about 50%;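 further: 0% = vehicle wells with protein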
TEAD-YAP inh = TEAD-YAP interaction inhibition; HEK-TIYL cells, TEAD-Gal4/YAP UAS-luciferase luminescence; inhibition, % at 9.12 µM; 1.4% of 640,000 active; in the data active means inhibition above about 32%;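 further: 0% = median of test compound wells and 100% = reference inhibitor wells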
GPR151 ag = activates the human receptor GPR151; 1% of 650,000 active; PathHunter beta-arrestin GPR151 cells, luminescence; activation, % at 11.2 µM; Q8TDV0; in the data active means activation above about 4.9%;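 further: 0% = median of compound wells and 100% = cells with positive control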
* hit, by the source's call. An excerpt weighted towards active compounds, which were near 3.4% of everything screened.

SMILES	FBW7 act	MITF inh	TEAD-YAP inh	GPR151 ag
c1ccc(-c2nc(NCc3nc4ccccc4[nH]3)c3ncn(-c4ccsc4)c3n2)cc1	0.0	7.0	58.1*	-0.1
Cc1cc(C(=O)N=c2sc3cc4c(cc3n2C)OCCO4)n(C)n1	-0.1	7.3	-15.5	-1.7
Oc1c(C(Nc2cccnc2)c2ccccc2F)ccc2cccnc12 (stereo not drawn)	-1.2	51.0*	74.7*	-1.8
Cc1ccc(-c2cn3ccccc3n2)cc1	0.0	13.9	53.0*	-8.9
CCOC(=O)c1[nH]c(C)c(C(=O)N2CC(C)CC(C)C2)c1C (stereo not drawn)	-0.1	-2.0	43.5*	-1.3
CCOc1ccc(-c2nc(CSCC(=O)NCCN3CCCC3)c(C)o2)cc1	-0.2	-4.1	33.6*	0.8
O=c1c2c3c(sc2nc2c4ccccc4cnn12)CCCC3	-0.1	-9.1	53.0*	-4.8
CCOc1ccccc1NC(=O)CNC(=O)c1ccc(Br)cc1	-0.1	4.4	1.1	-0.3
CCOC(=O)C1CCC(CN(Cc2ccccc2C)S(=O)(=O)c2ccc(F)c(C(=O)Nc3cccc(Cl)c3Cl)c2)CC1 (stereo not drawn)	-0.1	7.3	-3.9	0.4
Cc1cc(NC(=O)c2ccccc2)ccc1O	0.0	4.4	73.2*	-5.4
COc1ccccc1C(=O)N/N=C/c1ccc(F)cc1	0.3	16.2	-24.1	0.2
Cc1c(C(=O)O)ccc2c1N[C@@H](c1ccc(F)cc1)[C@H]1CC=C[C@@H]21	-0.6	63.6*	-11.8	-0.2
O=C(Nc1noc2ccccc12)c1cccc(F)c1	0.0	-4.2	-17.3	-4.1
Cc1ccc(/C=N/NC(=O)C(=O)N2CCCC2)cc1	-0.1	1.6	-5.0	0.6
Cc1c(C(=O)N2CCC(C(=O)c3nccs3)CC2)cnn1C	-0.1	4.7	-9.4	0.4
Cc1ccccc1Nc1nc(Cl)c(C=O)s1	0.3	6.4	39.9*	-0.4
O=C1CCCN1c1cccc([N+](=O)[O-])c1	0.5	10.0	7.2	-0.5
CCN(CC)C(=O)C1CCCN(c2nc3ncnc(Nc4ccc(N5CCOCC5)cc4)c3[nH]2)C1 (stereo not drawn)	-0.2	-4.1	43.8*	-3.3
COC(=O)c1cc(Cl)c(NC(=O)COc2ccc(C)cc2C(C)(C)C)cc1OC	0.0	-9.4	8.4	1.3
COc1ccccc1/C=C/CN1CCNC(=O)C1CC(=O)NC1CCC1 (stereo not drawn)	-0.1	-5.6	7.4	0.1
CC(=O)c1cccc(NC(=O)CCC(=O)Nc2cccc(C(C)=O)c2)c1	0.1	9.9	8.6	-1.0
COc1ccc2c(C)nc(Nc3nc(C)cc(=O)[nH]3)nc2c1	-0.4	0.2	38.9*	0.2
COc1ccc(-c2cc(C(=O)NCC(=O)O)c(C)o2)cc1OC	0.1	5.7	-38.1	-0.2
CCOc1ccc(C(=O)Nc2ccc3c(c2)CC(=O)N3CC)cc1	0.0	-2.9	-2.5	1.6
COc1ccc(C(=O)c2ccc(Br)c([N+](=O)[O-])c2)cc1C	-0.1	0.7	64.7*	2.8
SMILES	FBW7 act	MITF inh	TEAD-YAP inh	GPR151 ag
O=C(Cc1cn(-c2ccc(N3CCOCC3)nn2)c2ccccc12)NCCN1CCOCC1	0.4	-4.7	-26.1	-2.0
COc1ccc(NS(=O)(=O)c2ccc(-n3cccn3)cc2)cc1OC	-0.1	6.0	40.2*	-0.7
O=c1cnnc(SCc2cccc(C(F)(F)F)c2)[nH]1	0.1	6.2	3.0	1.7
CN(C)c1ccc(-c2cnc3ccc(NCCc4ccccn4)nn23)cc1	0.5	30.9	28.7	-0.7
Cc1ccc2nc(NC(=O)CSCC(=O)O)sc2c1	0.4	0.9	59.5*	-1.0
O=C(Nc1ccccc1)c1nc[nH]c1C(=O)Nc1ccccc1	-0.1	12.1	7.4	-0.1
CCOC(=O)c1[nH]c(C)c(C(=O)Nc2ccccc2C)c1C	-0.2	-4.9	44.0*	-0.7
CN(C(=O)c1cc(COc2cccc3cnccc23)on1)C1CCCCC1	0.0	-8.8	43.1*	-0.9
CCOc1ccc(Nc2ncnc3c2c(-c2ccccc2)cn3-c2ccc(Br)cc2)cc1	-0.1	8.7	7.7	-1.1
Oc1c(C(Nc2nccs2)c2cccnc2)ccc2cccnc12 (stereo not drawn)	-0.4	89.3*	66.8*	0.6
CCc1ccc(NC(=O)C(=O)NNC(=O)c2cccc(OC)c2)cc1	-0.1	13.6	9.4	-0.8
COCCNc1nc2c(C)cccn2c(=O)c1/C=C1\SC(=S)N(C(C)C)C1=O	0.1	13.5	12.3	-0.4
O=C(Nc1nc(-c2ccccn2)cs1)c1ccc(S(=O)(=O)N2CCOCC2)cc1	0.1	48.8	47.8*	-1.1
CCN1/C(=C/c2cc[n+](C)cc2)C=Cc2cc(C)ccc21	-0.6	11.3	81.2*	3.1
O=C(Nc1cc(C(=O)N2CCCC2)ccc1N1CC2CC(C1)c1cccc(=O)n1C2)c1ccc(F)cc1 (stereo not drawn)	0.4	3.9	12.5	1.1
O=C(Nc1ccc(N2CCN(Cc3ccccc3)CC2)cc1)c1ccco1	0.5	8.6	-3.6	0.4
O=C1/C(=C/c2ccco2)SC(=S)N1NS(=O)(=O)c1ccccc1	0.0	59.5*	8.4	1.7
O=C(O)c1ccc(N2N=C(c3ccccc3)/C(=C/c3ccco3)C2=O)cc1	-1.1	70.0*	0.6	-0.2
CC1=NOC(=O)/C1=C\c1cc(Br)c(O)c(Br)c1	0.0	67.8*	3.4	-1.3
COc1ccc(Nc2cc(C)nc(-n3nc(C)cc3C)n2)c(OC)c1	-0.6	-7.1	66.2*	-1.1
O=C(NNc1ccc(C(F)(F)F)cc1[N+](=O)[O-])C(F)(F)F	2.5*	22.7	8.9	0.0
CN1CCC(=NNC(=O)c2cc(O)c(O)c(O)c2)CC1	-0.3	82.8*	-2.1	-0.3
Cn1c(=O)c2c(ncn2Cc2ccc(C(C)(C)C)cc2)n(C)c1=O	0.5	16.9	57.0*	0.9
Cc1ccc2c(c1)C(=Nc1ccc(I)cc1)C(=O)N2	2.1*	20.9	-8.5	-0.8
CC(C)/C=C1\CCCC\C1=N/n1cnnc1	0.0	0.4	-1.4	-0.9
SMILES	FBW7 act	MITF inh	TEAD-YAP inh	GPR151 ag
COc1ccc2c(C)nc(N3CCC(NCCCc4ccccc4)CC3)nc2c1	0.1	-4.9	-9.9	0.0
CC(C)CS(=O)(=O)Nc1ccc2c(c1)N(C(=O)c1cccs1)CC2	0.2	6.4	-1.9	0.5
CCc1ccc2oc(-c3ccc(N)cc3O)nc2c1	0.0	-0.2	69.1*	-1.8
O=C1CCCC2=C1C(c1cccc(F)c1Br)n1c(nc3ccccc31)N2 (stereo not drawn)	0.0	13.1	36.0*	0.6
O=C(O)CCC(=O)n1c(/C=C/c2ccccc2)nc2ccccc21	0.1	-18.3	82.8*	-9.0
O=C(Nc1cccc(-c2nc3ccc(NC(=O)c4cccnc4)cc3o2)c1)c1cccnc1	0.0	5.0	41.4*	2.1
COc1ccccc1CNC(=O)Cn1ncc2ccsc2c1=O	-0.1	5.5	-46.4	-1.7
COC(=O)c1ccc(NC(=O)C(C)N(c2ccc(C)c(C)c2)S(C)(=O)=O)cc1 (stereo not drawn)	0.0	4.9	-5.7	1.9
CCN(CC)CCCNC(=O)Cn1ncn2c(cc3sccc32)c1=O	-0.1	-6.7	11.9	0.4
